Laboratory results published in PubChem BioAssay.
Records with an inconclusive call do not appear. Calls of active or inactive are those of the source.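 How the source made its calls, unless noted: active means normalized viability below 100% at a tested concentration; inactive means the rest.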

Key:
[1] = growth inhibition of DIPG glioma cells, dose response, cell-based, SU-DIPG-XVII, MIPE5.0, CellTiter-Glo, qHTS (AID 1347060; cut-off not given, nearly all actives have AC50 up to about 26 µM;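 on AC50: cells exposed to compound for 48 hours before viability readout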); conditions: SU-DIPG-XVII viability, CellTiter-Glo ATP luminescence
[2] = growth inhibition of DIPG glioma cells, dose response, cell-based, JHH-DIPG-1, MIPE4.0, CellTiter-Glo, qHTS (AID 1347062; cut-off not given, nearly all actives have AC50 up to about 27 µM;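 on AC50: cells exposed to compound for two days before readout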); conditions: JHH-DIPG-1 viability, CellTiter-Glo ATP luminescence
[3] = growth inhibition of DIPG glioma cells, dose response, cell-based, SU-DIPG-IV, MIPE4.0, CellTiter-Glo, qHTS (AID 1347063; cut-off not given, nearly all actives have AC50 up to about 30 µM;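 further: compound exposure lasted 48 hours before the viability readout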); conditions: SU-DIPG-IV viability, CellTiter-Glo ATP luminescence
[4] = growth inhibition of DIPG glioma cells, dose response, cell-based, SU-DIPG-XIII, MIPE5.0, CellTiter-Glo, qHTS (AID 1347064; cut-off not given, nearly all actives have AC50 up to about 23 µM;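 further: cells exposed to compound for 48 hours before the viability read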); conditions: SU-DIPG-XIII viability, CellTiter-Glo ATP luminescence
[5] = viability loss in pontine glioma line – cell-based, SU-DIPG-XXV, MIPE5.0, CellTiter-Glo, qHTS, dose response (AID 1347065; cut-off not given, nearly all actives have AC50 up to about 26 µM;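 further: cells exposed to compound for 48 hours before ATP readout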); conditions: CellTiter-Glo ATP luminescence
[6] = SU-DIPG-VI glioma cell viability, MIPE4.0 library, CellTiter-Glo luminescence, qHTS (AID 1347066; cut-off not given, nearly all actives have AC50 up to about 30 µM;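 further: cells exposed to compound for 48 hours before readout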); conditions: CellTiter-Glo ATP luminescence
[7] = JHH-DIPG-1 glioma cell viability, MIPE5.0 library, CellTiter-Glo luminescence, qHTS (AID 1347067; cut-off not given, nearly all actives have AC50 up to about 26 µM;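 further: cells exposed to compound for 48 hours before readout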); conditions: JHH-DIPG-1 glioma viability, CellTiter-Glo ATP luminescence
[8] = SU-DIPG-XXV glioma cell viability, MIPE5.0 library, qHTS (AID 1347068; cut-off not given, nearly all actives have IC50 up to about 30 µM;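 on IC50: cells exposed to compound for 48 hours before viability readout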)
[9] = sensitizers of A549 cells to miR-34 induction, primary screen, imaging, A549 dox-inducible miR-34, nuclei and caspase counts (AID 1347080;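 active means compounds whose cell count with miR-34 switched on is under 0.7 times the count with it off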); conditions: A549 miR-34 inducible, Hoechst nuclei count, 48 h
[10] = modifiers of HSF1 nuclear foci, imaging, Selleck Cancer Library (AID 1347162; in the data active means plate-normalised HSF1 focus index below about 0.46); conditions: human cells, at 10 µM; SSMD: measured here: HSF1 foci SSMD mean; cell count: measured here: cell number; plate-normalised HSF1 focus index: stronger effect = lower value
[11] = survival rescue of mitochondrial mutant cells in low glucose, primary screen, MELAS cybrids, Rieske KO mouse fibroblasts, CellTiter-Glo (AID 1508586;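 active means mean z-score across replicates of 1.96 or higher in either the MELAS or the Rieske mutant cell line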;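 further: z relative to plate mean and SD of compound and empty wells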)
[12] = ovarian cancer cell viability with rucaparib, profiling panel, oncology-focused library, rucaparib conditional (AID 1508598); conditions: patient-derived ovarian cancer cells, CellTiter-Glo viability, 144 h, stronger effect = lower value
[13] = growth inhibition of DIPG glioma cells, dose response, cell-based, SU-DIPG-XIII, MIPE4.0, CellTiter-Glo, qHTS (AID 1347061; cut-off not given, nearly all actives have AC50 up to about 37 µM;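 further: cells exposed to compound for 48 hours before readout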); conditions: SU-DIPG-XIII viability, CellTiter-Glo ATP luminescence
[14] = liver-stage malaria parasite growth inhibition, primary screen, cell-based, HepG2, luciferase luminescence, HepG2 viability (AID 624349; in the data active means parasite load remaining mostly below about 12%, no sharp cut-off; inactive means mostly above about 10%;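 further: 100% = mean of DMSO negative control wells on the same plate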); conditions: P. berghei liver stage in HepG2, luciferase luminescence, concentration not given here; parasite load remaining: stronger effect = lower value; viability: measured here: HepG2 viability without parasites
[15] = stronger effect = lower value, cell number ratio, induced over uninduced
[16] = measured here: relative caspase fold change +Dox/-Dox
[17] = measured here: total cells with miR-34 induction, stronger effect = lower value
[18] = measured here: total cells without miR-34 induction
[19] = MELAS cybrid survival, CellTiter-Glo 48 h, stronger effect = higher value
[20] = Rieske KO mouse fibroblast survival, CellTiter-Glo 72 h
[21] = at 0.000305 µM, OCI-C5x cells, with rucaparib 10 µM, 100% = cells with rucaparib alone
[22] = at 0.000305 µM, OCI-C5x cells, without rucaparib
[23] = at 0.000305 µM, OCI-P5x cells, with rucaparib 20 µM, 100% = cells with rucaparib alone
[24] = at 0.000305 µM, OCI-P5x cells, without rucaparib
[25] = at 0.00122 µM, OCI-C5x cells, with rucaparib 10 µM, 100% = cells with rucaparib alone
[26] = at 0.00122 µM, OCI-C5x cells, without rucaparib
[27] = at 0.00122 µM, OCI-P5x cells, with rucaparib 20 µM, 100% = cells with rucaparib alone
[28] = at 0.00122 µM, OCI-P5x cells, without rucaparib
[29] = at 0.00488 µM, OCI-C5x cells, with rucaparib 10 µM, 100% = cells with rucaparib alone
[30] = at 0.00488 µM, OCI-C5x cells, without rucaparib
[31] = at 0.00488 µM, OCI-P5x cells, with rucaparib 20 µM, 100% = cells with rucaparib alone
[32] = at 0.00488 µM, OCI-P5x cells, without rucaparib
[33] = at 0.0195 µM, OCI-C5x cells, with rucaparib 10 µM, 100% = cells with rucaparib alone
[34] = at 0.0195 µM, OCI-C5x cells, without rucaparib
[35] = at 0.0195 µM, OCI-P5x cells, with rucaparib 20 µM, 100% = cells with rucaparib alone
[36] = at 0.0195 µM, OCI-P5x cells, without rucaparib
[37] = at 0.0781 µM, OCI-C5x cells, with rucaparib 10 µM, 100% = cells with rucaparib alone
[38] = at 0.0781 µM, OCI-C5x cells, without rucaparib
[39] = at 0.0781 µM, OCI-P5x cells, with rucaparib 20 µM, 100% = cells with rucaparib alone
[40] = at 0.0781 µM, OCI-P5x cells, without rucaparib
[41] = at 0.313 µM, OCI-C5x cells, with rucaparib 10 µM, 100% = cells with rucaparib alone
[42] = at 0.313 µM, OCI-C5x cells, without rucaparib
[43] = at 0.313 µM, OCI-P5x cells, with rucaparib 20 µM, 100% = cells with rucaparib alone
[44] = at 0.313 µM, OCI-P5x cells, without rucaparib
[45] = at 1.25 µM, OCI-C5x cells, with rucaparib 10 µM, 100% = cells with rucaparib alone
[46] = at 1.25 µM, OCI-C5x cells, without rucaparib
[47] = at 1.25 µM, OCI-P5x cells, with rucaparib 20 µM, 100% = cells with rucaparib alone
[48] = at 1.25 µM, OCI-P5x cells, without rucaparib
[49] = at 5 µM, OCI-C5x cells, with rucaparib 10 µM, 100% = cells with rucaparib alone
[50] = at 5 µM, OCI-C5x cells, without rucaparib
[51] = at 5 µM, OCI-P5x cells, with rucaparib 20 µM, 100% = cells with rucaparib alone
[52] = at 5 µM, OCI-P5x cells, without rucaparib

O=C(Cc1ccc(-c2ccc(OCCN3CCOCC3)cc2)cn1)NCc1ccccc1
active: AC50 [1] 118 nM | AC50 [2] 59 nM | AC50 [3] 11.8 nM | AC50 [4] 661 nM | AC50 [5] 118 nM | AC50 [6] 1050 nM | AC50 [7] 132 nM | IC50 [8] 525 nM | viability [12, 32] 96.7% | viability [12, 34] 58.9% | viability [12, 35] 85.3% | viability [12, 36] 29.6% | viability [12, 37] 62.9% | viability [12, 38] 50.7% | viability [12, 39] 69.5% | viability [12, 40] 23.9% | viability [12, 41] 40.7% | viability [12, 42] 33.9% | viability [12, 43] 58.7% | viability [12, 44] 18.5% | viability [12, 45] 46.4% | viability [12, 46] 34.1% | viability [12, 47] 58.9% | viability [12, 48] 17.4% | viability [12, 49] 50.3% | viability [12, 50] 32.6% | viability [12, 51] 49.4% | viability [12, 52] 15.3%
2.71: SSMD [10]
inactive: fold change [9, 15] 1.21 | plate-normalised HSF1 focus index [10] 1.14 | z-score [11, 19] 1.14 | viability [12, 21] 106% | viability [12, 22] 114% | viability [12, 23] 109% | viability [12, 24] 106% | viability [12, 25] 111% | viability [12, 26] 124% | viability [12, 27] 108% | viability [12, 28] 108% | viability [12, 29] 112% | viability [12, 30] 109% | viability [12, 31] 105% | viability [12, 33] 101%
1260: cell count [9, 18]
6240: cell count [10]
-0.489: z-score [11, 20]
1530: cell count [9, 17]
0.488: fold change [9, 16]

CN1CCN(CCOc2cc(OC3CCOCC3)c3c(Nc4c(Cl)ccc5c4OCO5)ncnc3c2)CC1
1170: cell count [9, 17]
active: viability [12, 21] 98.7% | viability [12, 22] 98.5% | viability [12, 23] 98.8% | viability [12, 26] 98.2% | viability [12, 28] 90.6% | viability [12, 29] 97.5% | viability [12, 30] 94.4% | viability [12, 32] 91.3% | viability [12, 34] 94.6% | viability [12, 35] 96.6% | viability [12, 36] 89% | viability [12, 38] 94.2% | viability [12, 39] 82.4% | viability [12, 40] 83% | viability [12, 42] 95.8% | viability [12, 43] 69% | viability [12, 44] 72.2% | viability [12, 45] 91.7% | viability [12, 46] 87.9% | viability [12, 47] 58.9% | viability [12, 48] 64.4% | viability [12, 49] 32.8% | viability [12, 50] 53.2% | viability [12, 51] 5.51% | viability [12, 52] 52.2%
-0.384: z-score [11, 20]
-0.947: SSMD [10]
7430: cell count [10]
1: fold change [9, 16]
1330: cell count [9, 18]
inactive: outcome [1] | outcome [13] | outcome [5] | outcome [7] | outcome [8] | fold change [9, 15] 0.876 | plate-normalised HSF1 focus index [10] 0.94 | z-score [11, 19] 0.931 | viability [12, 24] 104% | viability [12, 25] 107% | viability [12, 27] 102% | viability [12, 31] 102% | viability [12, 33] 107% | viability [12, 37] 105% | viability [12, 41] 104%

COc1ccc(S(=O)(=O)N(C(C)=O)c2ccccc2/C=C/c2cc[n+]([O-])cc2)cc1
active: AC50 [1] 1480 nM | AC50 [2] 935 nM | AC50 [3] 372 nM | AC50 [4] 2630 nM | AC50 [5] 1180 nM | AC50 [7] 1860 nM

COc1cc2nccc(Oc3ccc(NC(=O)NC4CC4)c(Cl)c3)c2cc1C(N)=O
2.76: SSMD [10]
active: AC50 [1] 2090 nM | AC50 [2] 2350 nM | AC50 [3] 4690 nM | AC50 [4] 4680 nM | AC50 [5] 2350 nM | viability [12, 51] 91.4% | viability [12, 52] 88.9%
5580: cell count [9, 17]
inactive: fold change [9, 15] 0.924 | plate-normalised HSF1 focus index [10] 1.14 | z-score [11, 19] -0.303 | viability [12, 21] 125% | viability [12, 22] 110% | viability [12, 23] 111% | viability [12, 24] 105% | viability [12, 25] 100% | viability [12, 26] 110% | viability [12, 27] 112% | viability [12, 28] 114% | viability [12, 29] 108% | viability [12, 30] 103% | viability [12, 31] 110% | viability [12, 32] 112% | viability [12, 33] 103% | viability [12, 34] 113% | viability [12, 35] 117% | viability [12, 36] 114% | viability [12, 37] 103% | viability [12, 38] 112% | viability [12, 39] 111% | viability [12, 40] 111% | viability [12, 41] 108% | viability [12, 42] 110% | viability [12, 43] 108% | viability [12, 44] 110% | viability [12, 45] 126% | viability [12, 46] 111% | viability [12, 47] 119% | viability [12, 48] 112% | viability [12, 49] 142% | viability [12, 50] 111%
1.21: fold change [9, 16]
6600: cell count [10]
0.105: z-score [11, 20]
6040: cell count [9, 18]

CC(C)c1nn(-c2c(Cl)cccc2Cl)c2nc(Cc3ccc(OCCO)cc3)[nH]c(=O)c12
79.7%: viability [14]
active: AC50 [1] 41.7 nM | AC50 [2] 118 nM | AC50 [3] 83.3 nM | AC50 [4] 46.8 nM | AC50 [5] 41.7 nM | AC50 [7] 46.8 nM | IC50 [8] 83.3 nM
inactive: parasite load remaining [14] 77.3%

COc1ccc(-c2oc3c(CC=C(C)C)c(O)cc(O)c3c(=O)c2O)cc1
active: AC50 [1] 20900 nM | AC50 [4] 16600 nM | AC50 [5] 18600 nM
inactive: outcome [2] | outcome [3] | outcome [8]
